Assay results as given in PubChem BioAssay (NCI).
The panel holds about 83,000 compounds, 20% with a hit somewhere; the sample as a whole holds those more often.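 The endpoint reported here, percent growth, reads 100 for growth as untreated, 0 for no net growth and -100 for all cells dead.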 Calls of active or inactive are those of the source. Rule for the calls: active = growth percent below 10; inactive = the rest.

Tests used:
Test in all cases: NCI-60 one-dose screen, 48 h (100 = growth as untreated, 0 = no growth, -100 = all killed)
Settings in all cases: 10 µM unless noted
NCI-H23 lung = system: NCI-H23 lung
NCI-H226 lung = system: NCI-H226 lung
NCI-H322M lung = system: NCI-H322M lung
HOP-62 NSCLC = system: HOP-62 NSCLC
NCI-H460 lung = system: NCI-H460 lung
NCI-H522 lung = system: NCI-H522 lung
A549/ATCC NSCLC = system: A549/ATCC NSCLC
786-0 renal = system: 786-0 renal
COLO 205 colon = system: COLO 205 colon
DU-145 prostate = system: DU-145 prostate
K-562 leukemia = system: K-562 leukemia
MALME-3M melanoma = system: MALME-3M melanoma
MDA-MB-231 breast = system: MDA-MB-231 breast
RXF 393 renal = system: RXF 393 renal
SF-268 CNS = system: SF-268 CNS
SF-295 CNS = system: SF-295 CNS
SF-539 CNS = system: SF-539 CNS
UACC-257 melanoma = system: UACC-257 melanoma
M14 melanoma = system: M14 melanoma

Measured: growth

NS(=O)(=O)c1ccc(CCn2c(SCC(=O)N/N=C/c3cc4ccccc4[nH]3)nc3ccccc3c2=O)cc1
inactive: NCI-H23 lung 58.8% | NCI-H226 lung 76.6% | NCI-H322M lung 83.7% | HOP-62 NSCLC 68.7% | NCI-H460 lung 30.4% | NCI-H522 lung 19.5% | A549/ATCC NSCLC 84.3% | 786-0 renal 78.9% | COLO 205 colon 74.4% | DU-145 prostate 64.8% | K-562 leukemia 27.5% | MALME-3M melanoma 38.8% | MDA-MB-231 breast 61.7% | RXF 393 renal 91% | SF-268 CNS 89.2% | SF-295 CNS 90.9% | SF-539 CNS 82.8% | UACC-257 melanoma 82.6% | M14 melanoma 74%

COc1ccc2[nH]cc(C3(c4c[nH]c5ccc(OC)cc45)C(=O)Nc4ccc(Cl)cc43)c2c1
active: NCI-H460 lung 6.57% | K-562 leukemia 6.2%
inactive: NCI-H23 lung 80.3% | NCI-H226 lung 108% | NCI-H322M lung 85.5% | HOP-62 NSCLC 85.2% | NCI-H522 lung 65.7% | A549/ATCC NSCLC 63.6% | 786-0 renal 74.1% | COLO 205 colon 69.2% | DU-145 prostate 66.9% | MALME-3M melanoma 78.9% | MDA-MB-231 breast 82.4% | RXF 393 renal 94.5% | SF-268 CNS 40.8% | SF-295 CNS 59.6% | SF-539 CNS 74.8% | UACC-257 melanoma 86.5% | M14 melanoma 73.8%

CCOC(=O)N1C2CCC(C2)N1C(=O)OCC
inactive: NCI-H23 lung 104% | NCI-H226 lung 91.9% | NCI-H322M lung 115% | HOP-62 NSCLC 108% | NCI-H460 lung 108% | NCI-H522 lung 91.5% | A549/ATCC NSCLC 107% | 786-0 renal 101% | COLO 205 colon 110% | DU-145 prostate 104% | K-562 leukemia 94.6% | MALME-3M melanoma 104% | MDA-MB-231 breast 115% | RXF 393 renal 106% | SF-268 CNS 97% | SF-295 CNS 106% | SF-539 CNS 132% | UACC-257 melanoma 107% | M14 melanoma 108%

CC(=O)c1ccc(N2C(=O)c3ccc(Oc4ccccc4)cc3C2=O)cc1
inactive: NCI-H23 lung 101% | NCI-H226 lung 98.8% | NCI-H322M lung 106% | HOP-62 NSCLC 99.9% | NCI-H460 lung 105% | NCI-H522 lung 93.1% | A549/ATCC NSCLC 109% | 786-0 renal 108% | COLO 205 colon 116% | DU-145 prostate 103% | K-562 leukemia 119% | MALME-3M melanoma 106% | MDA-MB-231 breast 113% | RXF 393 renal 112% | SF-268 CNS 100% | SF-295 CNS 81.1% | SF-539 CNS 107% | UACC-257 melanoma 118% | M14 melanoma 98.8%

O=C(Nc1cccc(C2=NCCN2)c1)c1ccc(N=Nc2ccc(C(=O)Nc3cccc(C4=NCCN4)c3)cc2)cc1
inactive: NCI-H23 lung 44.3% | NCI-H226 lung 81.5% | NCI-H322M lung 64.7% | HOP-62 NSCLC 42.3% | NCI-H460 lung 41.9% | NCI-H522 lung 36.2% | A549/ATCC NSCLC 33.9% | 786-0 renal 69.2% | COLO 205 colon 64.5% | DU-145 prostate 59.1% | K-562 leukemia 51.8% | MALME-3M melanoma 29.7% | MDA-MB-231 breast 73.1% | RXF 393 renal 105% | SF-268 CNS 54.2% | SF-295 CNS 82.4% | SF-539 CNS 74% | UACC-257 melanoma 55.4% | M14 melanoma 64.9%

Clc1cccc(CNc2c3ccccc3nc3ccccc23)c1
inactive: NCI-H23 lung 32% | NCI-H226 lung 48% | NCI-H322M lung 31.3% | HOP-62 NSCLC 45.5% | NCI-H460 lung 14.2% | NCI-H522 lung 41.7% | A549/ATCC NSCLC 27.9% | 786-0 renal 25.2% | DU-145 prostate 31.6% | MALME-3M melanoma 45% | MDA-MB-231 breast 29.4% | RXF 393 renal 19% | SF-268 CNS 60.6% | SF-295 CNS 20.8% | UACC-257 melanoma 45.4% | M14 melanoma 35.5%
active: COLO 205 colon 0.537% | K-562 leukemia 5.03% | SF-539 CNS 9.28%

COc1cc(C2CC(c3ccc(C)cc3)=NN2C=O)ccc1Oc1ccnc2cc(Cl)ccc12 (stereo unspecified)
inactive: NCI-H23 lung 58.6% | NCI-H226 lung 49.1% | NCI-H322M lung 91.1% | NCI-H460 lung 62.7% | NCI-H522 lung 28.3% | A549/ATCC NSCLC 67.8% | 786-0 renal 18% | COLO 205 colon 108% | DU-145 prostate 89% | K-562 leukemia 109% | MALME-3M melanoma 98% | MDA-MB-231 breast 36.1% | SF-268 CNS 16.3% | UACC-257 melanoma 103% | M14 melanoma 106%
active: HOP-62 NSCLC 3.38% | RXF 393 renal 0.362% | SF-295 CNS 1.79% | SF-539 CNS 4.72%

COc1cc(/C=C/c2cc(/C=C/c3ccc(O)c(OC)c3)n(C(=O)c3ccccc3Br)n2)ccc1O
inactive: NCI-H23 lung 17.7% | NCI-H226 lung 38.5% | NCI-H322M lung 39.5% | HOP-62 NSCLC 43.5% | A549/ATCC NSCLC 41.7% | COLO 205 colon 23.9% | DU-145 prostate 28.9% | MALME-3M melanoma 23.4% | MDA-MB-231 breast 39.7% | SF-268 CNS 28% | UACC-257 melanoma 87.1%
active: NCI-H460 lung 9.15% | NCI-H522 lung 4.2% | 786-0 renal 9.91% | K-562 leukemia 3.62% | RXF 393 renal -3.83% | SF-295 CNS -29.7% | SF-539 CNS 4.02% | M14 melanoma 5.42%

CCOC(=O)Nc1ccc2nc(Sc3ccc(Cl)cc3)sc2c1
inactive: NCI-H23 lung 54.2% | NCI-H226 lung 58.8% | NCI-H322M lung 44.6% | HOP-62 NSCLC 35.1% | NCI-H460 lung 25% | NCI-H522 lung 28.3% | A549/ATCC NSCLC 42.5% | 786-0 renal 49.5% | DU-145 prostate 35.8% | K-562 leukemia 21% | MALME-3M melanoma 42% | MDA-MB-231 breast 43.4% | RXF 393 renal 36.8% | SF-268 CNS 54.4% | SF-295 CNS 29.1% | UACC-257 melanoma 57.3% | M14 melanoma 30%
active: COLO 205 colon -26.4% | SF-539 CNS 5.63%
